# PubChem BioAssay (NCATS)
# Results filed as inconclusive are left out. The source made the active and inactive calls. Calls come from the whole dose curve; as a rule, active = well fitted inhibition curve with a large enough effect; inconclusive = small, poorly fitted or top-dose-only effect; inactive = flat fitted curve, though single readings scatter.
# Experiment: qHTS to identify inhibitors of the type 1 interferon - major histocompatibility complex class I in skeletal muscle: primary screen against the NCATS LOPAC collection (AID 1347405);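 note: human myoblasts with HiBiT tag on endogenous HLA-B stimulated by IFN-beta; lytic HiBiT luminescence reporting HLA-B protein level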
# Conditions: iHSKM muscle cells, IFN-b-induced MHC-I HiBiT luminescence, 24 h; series mostly up to 45.9 µM; activity change, negative = inhibition: at the top concentration
# Outline: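 HLA-B HiBiT myoblasts, IFN-b 4 ng/ml, dexamethasone-free medium; compounds 7-pt 1:4.3 titration, top 46 uM final; 24 h at 37 C; Nano-Glo HiBiT lytic reagent, 10 min RT, luminescence.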
# % is set by controls: 0 for no effect and ±100 for the full control effect; potency is the fitted concentration of half-maximal effect.
SMILES,"activity change, negative = inhibition",Potency
CC(C)NC[C@@H](O)c1ccc(O)c(O)c1,-14.3% (inactive),
NC(=O)C1=CN(C2OC(COP(=O)(O)OP(=O)(O)OC[C@H]3O[C@@H](n4cnc5c(N)ncnc54)[C@H](OP(=O)(O)O)[C@@H]3O)C(O)C2O)C=CC1 (stereo partly drawn),1.87% (inactive),
Nc1ccn([C@@H]2O[C@H](CO)[C@@H](O)[C@@H]2O)c(=O)n1,0.892% (inactive),
NC(=S)c1ccc[n+]([C@@H]2O[C@@H](COP(=O)([O-])OP(=O)(O)OC[C@H]3O[C@@H](n4cnc5c(N)ncnc54)[C@H](OP(=O)(O)O)[C@@H]3O)C(O)C2O)c1 (stereo partly drawn),-10.4% (inactive),
O=C1NC(O)=NC1(c1ccccc1)c1ccccc1,-15.5% (inactive),
CC1OC1P(=O)(O)O (stereo not drawn),-1.87% (inactive),
O=c1[nH]c2cc(C(F)(F)F)ccc2n1-c1cc(C(F)(F)F)ccc1O,-25.8% (inactive),
CCCCCCCC/C=C\CCCCCCCC(=O)NCCO,-3.75% (inactive),
Cn1cc(C2=C(c3ccc(Cl)cc3Cl)C(=O)NC2=O)c2ccccc21,-20.3% (inactive),
O=C(O)CC[C@@H](C(=O)O)N1C(=O)c2ccccc2C1=O,6.17% (inactive),
CC(=O)/C=C1\C(=O)N(C)c2ccccc21,,22.4 µM (active)
CCCCCCCCCCCCCCCC(=O)OC(CC(=O)O)C[N+](C)(C)C (stereo not drawn),-29.9% (inactive),
CN1CCc2ccccc2Cc2[nH]c3ccccc3c2CC1,-26.7% (inactive),
CC1CN(S(=O)(=O)c2cccc3cnccc23)CCN1 (stereo not drawn),-23.1% (inactive),
C[N+](C)(C)CCOP(=O)(O)OP(=O)([O-])OC[C@H]1O[C@@H](n2ccc(N)nc2=O)[C@H](O)[C@@H]1O,1.17% (inactive),
O=C(CCc1ccncc1)NNC(=O)N1Cc2ccccc2Oc2ccc(Cl)cc21,-17.5% (inactive),
N.N.N.N.N.N.N.N.N.N.N.N.N.N.O.O.[Ru+4].[Ru+5].[Ru+5],-17.1% (inactive),
O=C(Nc1cccc(C(=O)Nc2ccc(S(=O)(=O)O)c3cc(S(=O)(=O)O)cc(S(=O)(=O)O)c23)c1)Nc1cccc(C(=O)Nc2ccc(S(=O)(=O)O)c3cc(S(=O)(=O)O)cc(S(=O)(=O)O)c23)c1,-20.6% (inactive),
Nc1nc(Cl)nc2c1ncn2[C@@H]1O[C@H](CO)[C@@H](O)[C@H]1O,-16.5% (inactive),

SMILES,"activity change, negative = inhibition",Potency
C=CC(N)CCC(=O)O (stereo not drawn),-1.09% (inactive),
O=C1/C(=C/c2ccsc2)CC/C1=C\c1cccs1,0.674% (inactive),
NCC1OC(O[C@H]2[C@H](O)[C@@H](OC3C(O)C(N)CC(N)C3OC3OC(CO)C(O)C(O)C3N)O[C@@H]2CO)C(N)C(O)C1O (stereo partly drawn),-4.09% (inactive),
CC1(C)CCC=[N+]1[O-],-9.11% (inactive),
O=[N+]([O-])c1ccc(CNc2nc(NCc3cccc(C(F)(F)F)c3)nc3nc[nH]c23)cc1,-22.2% (inactive),
CSc1ccccc1N1CCN(CCCCCC(=O)NC2CCCc3ccccc32)CC1 (stereo not drawn),12.7% (inactive),
CCCCCCCCc1ccc(-c2ccc(C(=O)O)cc2)cc1,-11.4% (inactive),
Fc1cccc(/C=N/N=C/c2cccc(F)c2)c1,11.3% (inactive),
CC(=O)N[C@H](C(=O)O)C(C)(C)SN=O,4.11% (inactive),
CN(C)C(N)=NCCC[C@H](N)C(=O)O,-5.7% (inactive),
Nc1nc(Cl)nc2c1ncn2[C@@H]1O[C@H](COP(=O)(O)OP(=O)(O)OP(=O)(O)O)[C@@H](O)[C@H]1O,-19.4% (inactive),
N[C@H](CCCP(=O)(O)O)C(=O)O,-8.48% (inactive),
COc1ccc2c(c1)CCC1C2CC[C@@]2(C)C1CC[C@@H]2NCCCCCCN1C(=O)CCC1=O (stereo partly drawn),1.8% (inactive),
CCCCCCCCCCCCCCCCCCN(CCCCCCCCCCCCCCCCCC)CCCN(CCO)CCO,-3.12% (inactive),
CNC(=O)[C@H]1O[C@@H](n2cnc3c(NCc4cccc(I)c4)ncnc32)[C@H](O)[C@@H]1O,-13.6% (inactive),
CC(C)(NS(=O)(=O)c1ccc(Oc2ccc(F)cc2)cc1)C(=O)NO,-8.32% (inactive),
CS(=O)(=O)c1ccc(-n2nc(C(F)(F)F)cc2-c2ccc(F)cc2)cc1,-9.38% (inactive),
NC[C@H]1O[C@@H](n2cnc3c(N)ncnc32)[C@H](O)[C@@H]1O,-8.65% (inactive),
CCCN(CC1CC1)c1nc(C)nc(Nc2c(Cl)cc(Cl)cc2Cl)c1Cl,-10.6% (inactive),
